# Assay results as given in PubChem BioAssay AID376 (PDSP, 2006).
# About 250 (12%) of roughly 2,000 compounds were called active. Many of the other results were omitted from the sample, so actives are more common in it than they were. Unmarked numbers belong to inactive results. Rule as the data show it: active = hERG blockade below about -20% or above about 20%; inactive = in between.
# Target: Voltage-gated inwardly rectifying potassium channel KCNH2 (Homo sapiens) (UniProt Q12809)
# Assay: KCNH2 potassium channel function modulators, cell-based (AID 376);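 also: 0% = buffer alone and 100% = reference blocker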
# Settings: hERG-expressing cells, channel activity single-concentration screen; concentration not given here
# Voltage-gated inwardly rectifying potassium channel KCNH2 (Homo sapiens), sequence (Q12809 whole entry, looked up): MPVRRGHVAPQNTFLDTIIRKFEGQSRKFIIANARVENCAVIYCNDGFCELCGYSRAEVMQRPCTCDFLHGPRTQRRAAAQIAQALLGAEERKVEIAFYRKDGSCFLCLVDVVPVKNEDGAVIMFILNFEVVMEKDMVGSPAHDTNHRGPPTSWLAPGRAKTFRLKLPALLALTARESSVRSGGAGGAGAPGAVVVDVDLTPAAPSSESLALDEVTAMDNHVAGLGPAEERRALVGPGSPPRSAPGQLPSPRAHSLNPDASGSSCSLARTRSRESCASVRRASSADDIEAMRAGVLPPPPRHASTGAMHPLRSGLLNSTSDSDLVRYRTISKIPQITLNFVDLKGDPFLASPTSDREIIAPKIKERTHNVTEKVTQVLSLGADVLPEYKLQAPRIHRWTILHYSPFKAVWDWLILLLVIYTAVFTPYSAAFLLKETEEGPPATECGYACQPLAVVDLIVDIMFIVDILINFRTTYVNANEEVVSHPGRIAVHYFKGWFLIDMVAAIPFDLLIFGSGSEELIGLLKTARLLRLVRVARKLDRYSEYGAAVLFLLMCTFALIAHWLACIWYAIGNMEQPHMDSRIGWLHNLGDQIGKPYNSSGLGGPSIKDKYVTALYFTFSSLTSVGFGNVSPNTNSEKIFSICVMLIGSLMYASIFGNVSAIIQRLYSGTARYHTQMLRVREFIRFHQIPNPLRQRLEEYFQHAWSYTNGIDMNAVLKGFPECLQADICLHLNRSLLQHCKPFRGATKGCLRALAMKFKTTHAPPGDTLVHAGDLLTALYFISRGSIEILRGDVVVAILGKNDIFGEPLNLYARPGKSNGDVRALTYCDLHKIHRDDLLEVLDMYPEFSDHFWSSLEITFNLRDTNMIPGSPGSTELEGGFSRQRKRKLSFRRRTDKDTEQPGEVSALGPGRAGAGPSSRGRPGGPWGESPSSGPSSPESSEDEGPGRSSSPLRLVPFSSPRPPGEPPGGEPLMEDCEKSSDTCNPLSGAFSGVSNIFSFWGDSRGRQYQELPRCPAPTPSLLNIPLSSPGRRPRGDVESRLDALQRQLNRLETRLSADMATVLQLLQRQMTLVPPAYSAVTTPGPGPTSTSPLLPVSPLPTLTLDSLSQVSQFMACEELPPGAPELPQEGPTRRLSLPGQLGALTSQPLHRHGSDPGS
row,SMILES,hERG blockade
1,CCC(O)(C(=O)O)c1cc2n(c(=O)c1CO)Cc1cc3ccccc3nc1-2 (configuration not stated),-3.09%
2,NC(=O)c1ccc(C(=O)Nc2ccc([As](=O)(O)O)cc2)cc1,8.1%
3,O=[As](O)(O)c1ccc(NCc2ccccc2)cc1,-4.95%
4,O=C(O)C(O)(c1ccc(-c2ccccc2)cc1)c1ccc(-c2ccccc2)cc1,33.6% (active)
5,COc1ccc(CC(N)c2ccc(OC)cc2)cc1 (configuration not stated),16.9%
6,O=C(c1ccccc1)C1C(c2ccccc2[N+](=O)[O-])N1C1CCCCC1 (configuration not stated),24.1% (active)
7,Nc1ccc(S(=O)(=O)c2ccc(NCN3C(=O)NC(=O)C(=O)C3=O)cc2)cc1,20%
8,C=C(C)c1ccccc1 (tested in a mixture with another compound),1.7%
9,CCSCCC(N)C(=O)O (configuration not stated),-2.21%
10,COc1cc2cc(c1Cl)N(C)C(=O)CC(OC(=O)C(C)C)C1(C)OC1C(C)C1CC(O)(NC(=O)O1)C(OC)C=CC=C(C)C2 (configuration not stated),33% (active)
11,CC1CCC2N(C1)CC1C3(O)CC45OC6(O)C(O)CCC4(C)C6CCC5C3(O)CC(O)C1(O)C2(C)O (configuration not stated),12.9%
12,NC(CCl)=NC1CN2CCC1CC2 (configuration not stated),-4.96%
13,Cn1c(=O)c2[nH]cnc2n(C)c1=O.[CH2-]C(Cc1cccc2cc(C(=O)O)c(=O)oc12)OC.[Hg+2].[OH-] (configuration not stated),-6.48%
14,COC([CH2][Hg][n]1cnc2c1c(=O)n(C)c(=O)n2C)CN1C(=O)c2ccccc2S1(=O)=O (configuration not stated),-10.9%
15,CC(Br)C(=O)NC(CO)C(=O)O (configuration not stated),16.5%
16,O=C(O)C(Br)C(Br)C(=O)O (configuration not stated),10.9%
17,O=C(CC(c1ccccc1)c1c(O)c2ccccc2oc1=O)c1ccccc1 (configuration not stated),22.2% (active)
18,CC(C)CC(=O)CC(O)C(Cl)(Cl)Cl (configuration not stated),-17%
19,Oc1ccc(CCNCc2cc3c(cc2Br)OCO3)cc1,-0.605%
20,Oc1cccc2cccnc12,-22.9% (active)
21,Cc1ccc(C2(c3ccc(C)c(O)c3C)CCN(C)CC2)c(C)c1O,21.1% (active)

row,SMILES,hERG blockade
1,C(=NCCN1CCOCC1)=NC1CCCCC1,6.97%
2,NCCSC(c1ccccc1)c1ccccc1,21.8% (active)
3,O=C(O)CSCC(=O)O,-1.83%
4,CCC1C2Cc3ccc(O)cc3C1(CC)CCN2C (configuration not stated),1.71%
5,CC(C)c1ccc(C(c2c(O)c3ccccc3oc2=O)c2c(O)c3ccccc3oc2=O)cc1,15.3%
6,Cc1ccc(S(=O)(=O)OC2CN3CCC2CC3)cc1 (configuration not stated),2.18%
7,CSCCC(N)P(C)(=O)O (configuration not stated),-4.74%
8,O=C(O)Cc1ccc([N+](=O)[O-])cc1[N+](=O)[O-],-15.6%
9,O=C(O)C[O][Sb][O]CC(=O)O,2.23%
10,Cc1ncc([N+](=O)[O-])n1CCN=[N+]=[N-],-3.49%
11,NCCc1ccc(S(=O)(=O)O)cc1[N+](=O)[O-],2.55%
12,CCNCCC1(CC)C(=O)NC(=O)NC1=O,-21.7% (active)
13,S=P(C1CCCCC1)(C1CCCCC1)C(c1cccnc1)N1CCCC1 (configuration not stated),1.56%
14,CS(=N)(=O)CCC(N)P(=O)(O)O (configuration not stated),-8.23%
15,Cc1c(C(C)C2NCC(C)CC2O)ccc2c1CC1C2CC=C2CC(O)CCC21C (configuration not stated),75.5% (active)
16,c1nc(N2CC2)c2cnn(C3CCCCO3)c2n1 (configuration not stated),4.58%
17,O=C(O)c1cccc([As]=[As]c2cccc(C(=O)O)c2)c1 (configuration not stated),-10.8%
18,C[As+](C)(c1ccc(Br)c([N+](=O)[O-])c1)c1ccc(Br)c([N+](=O)[O-])c1.O=[N+]([O-])[O-],13.6%
19,O=C(O)CC1OCC=C2CN3CCC45c6ccccc6NC4C1C2CC35 (configuration not stated),-7.07%
20,CC12CCC(O)CC1CCC1C2CCC2(C)C(C(=O)CC(O)C(F)(F)F)CCC12 (configuration not stated),-1.73%
21,Nc1c(C(=O)Nc2ccc([As](=O)(O)O)cc2)cnc2nnnn12,6.38%

row,SMILES,hERG blockade
1,CC(Br)(C(=O)O)C(Br)C(=O)O (configuration not stated),11.1%
2,[N-]=[N+]=CC(=O)CCC(N)C(=O)O (configuration not stated),2.68%
3,COC(=O)C1C(=O)C(C(=O)OC)C2CCC1N2C (configuration not stated),-6.77%
4,C[N+]1([O-])C2CCC1CC(OC(=O)C(CO)c1ccccc1)C2 (configuration not stated),-12.1%
5,CC(Br)CN(CC(C)Br)c1ccc2c(c1)Cc1ccccc1-2 (configuration not stated),3.41%
6,CC12Cc3cnc(-c4ccccc4)nc3CC1CCC1C2CCC2(C)C1CCC2(C)O (configuration not stated),6.41%
7,CC1CCC2(NC1)OC1CC3C4CC=C5CC(O)CCC5(C)C4CCC3(C)C1C2C (configuration not stated),5.44%
8,O=C(O)CNC(=O)c1ccc([As](=O)(O)O)cc1,-21.5% (active)
9,O=[As](O)(O)c1ccc(N=Nc2ccc(O)cc2)cc1,-7.36%
10,Oc1ccc(C(O)C2CCCCN2)cc1O (configuration not stated),1.5%
11,NCCc1c[nH]c2ccc(OC(=O)C(=O)O)cc12,-28.9% (active)
12,N=C(N)n1cc(C=NN=C(N)N)cn1,47.3% (active)
13,CC1C(C)N1CC(O)Cn1ccnc1[N+](=O)[O-] (configuration not stated),8.14%
14,CCNC(C)(C)C(SS)c1ccc(Br)cc1 (configuration not stated),-7.7%
15,N#CCCCC[N+]12CN3CN(CN(C3)C1)C2,6.19%
16,CC1(C)N=C(N)N=C(N)N1c1cccc(C(=O)Nc2ccc(S(=O)(=O)F)cc2)c1,24.1% (active)
17,CC1CCC2(O)C3(C)CC4(O)OC2(C1O)C1(O)C3(O)C(OC(=O)c2ccc[nH]2)C(O)(C(C)C)C41C (configuration not stated),2.45%
18,O=c1[nH]c2ccccc2n1CCCN1CCC(n2c(=O)[nH]c3cc(Cl)ccc32)CC1,67.7% (active)
19,c1cc(CCN2CCCCC2)ccn1,-7.49%
20,O=C(O)c1cc(N=Nc2ccc([As](=O)(O)O)cc2)ccc1O,3.08%
